# Test results from paper PMC4552634, “A New Set of Chemical Starting Points with Plasmodium falciparum Transmission-Blocking Potential for Antimalarial Drug Discovery” (PLoS ONE, 2015).
# Out of some 13,000 compounds screened, about 3,200 (25%) showed an effect of 50% or more. The list shows a part of the results.
# Tested on: P. falciparum stage V gametocytes
# Design: BacTiter-Glo ATP luminescence viability of purified stage V gametocytes in 384-well plates, per cent inhibition versus DMSO
# Conditions: 48 h, 5 µM; inhibitor
row,Compound,% Inhibition [%]
1,CN(C)CCNc1cc(-c2ccc3ccccc3c2)nc2ccccc12 [TCMDC-124260],3.28
2,CCNC(C)(C)CN(Cc1ccc(-c2ccc(C(F)(F)F)cc2)cc1)C(=O)Cn1c(CCc2cccc(F)c2F)nc(=O)c2ccccc21 [TCMDC-141047],102.8
3,CCCCCCN1CCN(Cc2cccc(NC(=O)c3cccc(OCC)c3)c2)CC1 [TCMDC-134614],-30.42
4,O=C(NC1CCCCN(Cc2ccccc2O)C1)c1ccc(-c2ccccc2)cc1 (stereo not shown) [TCMDC-141746],61.29
5,COc1cc(C2Nc3ccc4ccccc4c3C3=C2C(=O)CC(C)(C)C3)ccc1Oc1ccc([N+](=O)[O-])cc1C#N (stereo not shown) [TCMDC-125717],30.01
6,CCOC(=O)c1ccc(NC(=O)N[C@H]2CCN(CCCCCNC(=O)/C=C/c3ccc(Cl)c(Cl)c3)C2)cc1 [TCMDC-139511],97.51
7,COc1ccc(C(=O)CCC(=O)N(CCC2CCCN2C)Cc2ccc(-c3ccc(CNCCc4ccc(S(C)(=O)=O)cc4)cn3)cc2)cc1F (stereo not drawn) [TCMDC-141513],-2.666
8,Nc1cccc(CNCc2cccc(-c3ccc(-c4nc5ccccc5[nH]4)s3)c2)c1.O=C(O)C(F)(F)F [TCMDC-132926],-42.76
9,O=C(/C=C/c1ccc(Cl)c(Cl)c1)NCCCCCN1CCCC(CNS(=O)(=O)c2ccc(F)cc2)C1 (stereo not drawn) [TCMDC-139596],59.41
10,CCCCCCCCn1c2c(c(=N)c3c1CCC3)CCCC2 [TCMDC-125653],74.53
11,COc1ccc(Nc2ccnc3cc(-c4ccccn4)ccc23)cc1OC [TCMDC-138207],-27.22
12,COc1ccc(NC(=O)[C@H](Cc2ccccc2)Nc2cc(C)nc(NCCN3CCCC3)n2)cc1 [TCMDC-134924],85.56
13,FC(F)(F)c1ccc2nc(-c3ccc(-c4cccc(CN5CCCCC5)c4)cc3)[nH]c2c1 [TCMDC-133886],-44.09
14,CCOc1cc(C(=O)N[C@@H](Cc2ccccc2)[C@H](O)CNCc2cc(OC)cc(OC)c2)cc(N2CCCS2(=O)=O)c1 [TCMDC-134573],6.074
15,Cc1ccc(NC(=O)c2ccc3ncccc3c2)cc1OC1CCN(C(C)C)C1 (stereo not drawn) [TCMDC-133739],24.97
16,O=C(Nc1cccc(F)c1)NC1CCN(CCCCCNC(=O)C2CC2c2ccc(Cl)c(Cl)c2)CC1 (stereo not drawn) [TCMDC-136248],79.62
17,O=C(NCc1ccccc1)c1nn(CCCN2CCC(N3CCCC3)CC2)cc1-c1ccc(Cl)c(Cl)c1 [TCMDC-141728],73.12
18,CC[C@H]1CN2CC[C@H]1C[C@@H]2[C@@H](OC(=O)c1ccc(Cl)cc1)c1ccnc2ccc(OC)cc12 [TCMDC-125492],-10.63
19,CN(CCCc1c[nH]c2ccccc12)CCC1CCC(NC(=O)/C=C/c2ccc(Cl)c(Cl)c2)CC1 (stereo not drawn) [TCMDC-139449],-10.77
20,CCCNC(=O)Nc1ccc(N(C)c2ccnc(NC3CC3)n2)cc1 [TCMDC-138764],12.51
21,C[C@@H](N)C#Cc1cc2c(Nc3ccc(OCc4cccc(F)c4)c(Cl)c3)ncnc2s1 [TCMDC-134655],18.43
22,O=C(NCCCCCN1CCC(c2c[nH]c3ccccc23)CC1)Nc1cccc(C(F)(F)F)c1 [TCMDC-139217],-48

row,Compound,% Inhibition [%]
1,O=C(c1cnn(-c2ccccc2)c1C(F)(F)F)N1CCN(c2ccnc3cc(Cl)ccc23)CC1 [TCMDC-123790],-13.06
2,c1csc(-c2nc(N3CCCC3)ncc2-c2ccsc2)n1 [TCMDC-125373],23.84
3,O=C(NCCNc1ccnc(Nc2ccc(F)cc2)n1)Nc1ccc2c(c1)OCO2 [TCMDC-133641],-26.39
4,COc1ccc2ncc(F)c(CCN3CC(O)C(CNCc4ccc5c(n4)NC(=O)CS5)C3)c2c1 (stereo not shown) [TCMDC-136187],16.49
5,O=C(c1cc(C(=O)NCc2ccc(Cl)cc2)c(=O)n(Cc2ccc(Cl)cc2)c1)c1cc(Cl)ccc1O [TCMDC-124339],-61.86
6,CC(Cc1ccc(OCc2ccc(CCN(C)C)cc2)cc1)NCCc1cccc(Cl)c1 (stereo not shown) [TCMDC-139644],101.3
7,Cc1ccc(NC(=O)Nc2ccc(Br)cc2)cc1OCCN(C)C [TCMDC-140087],-42.58
8,O=C(Cc1ccc[n+]([O-])c1)Nc1cccc(-c2cccc(-c3nc4cc(C(F)(F)F)ccc4[nH]3)c2)c1 [TCMDC-136990],-75.57
9,COc1ccc2nc(Nc3nc(-c4ccccn4)cs3)sc2c1 [TCMDC-125541],1.427
10,O=C(N[C@@H](Cc1ccccc1)CN1CCC(Oc2ccc(F)cc2)CC1)c1ccc(OCCCN2CCCCC2)cc1 [TCMDC-135416],28.27
11,CN1CCCC1CCNc1ncc2c(-c3ccc(NC(=O)Nc4cc(C(F)(F)F)ccc4F)c(F)c3)nn(C)c2n1 (stereo not drawn) [TCMDC-141610],99.17
12,Cc1ccc(S(=O)(=O)NC2CCN(CCNC(=O)Nc3cc(C)nc4ccccc34)C2)cc1 (stereo not drawn) [TCMDC-136143],91.8
13,COc1cccc(Nc2nc(Nc3cccc(C#N)c3)cc(C(F)(F)F)n2)c1 [TCMDC-133462],-24.01
14,COc1ccccc1NC(=O)Nc1ccc(-c2ccc(-c3nc4ccc(C(F)(F)F)cc4[nH]3)cc2)cc1 [TCMDC-133202],-7.674
15,N=C(N)c1ccc(Nc2nccc(Nc3nc(-c4ccccc4)cs3)n2)cc1 [TCMDC-136090],-20.73
16,CCC(CC)n1c(C)cc2c3c(N)nc(N)nc3ccc21 [TCMDC-137283],15.6
17,Cc1cc(-c2ccc3occ(CCN)c3c2)cnc1N [TCMDC-138139],54.74
18,COc1cccc(-c2cnc(N)c(-c3nc4ccc(F)cc4[nH]3)c2)c1 [TCMDC-138791],-6.276
19,Cc1cc(NC(=O)Nc2ccc(C(C)C)cc2)c2ccccc2n1 [TCMDC-139826],6.688
20,COc1ccc2nccc(NC(=O)C3CCC(NCc4cnc(SC)c([N+](=O)[O-])c4)CC3)c2n1 (stereo not shown) [TCMDC-131238],93.77
21,COc1ccc(NC(=O)[C@H](Cc2ccccc2)Nc2cc(C)nc(NCCc3ccccc3)n2)cc1 [TCMDC-134774],119.9
